# Activity calls are given as the source filed them. Rule for the calls: active = hit-call score of the fitted dose curve at least 0.9, where 1 is the maximum; inactive = score below 0.9.
# Read-out: Decorin, DCN (gene 1634)
# Experiment: BSK_MyoF_Decorin: BioMAP Diversity Plus: MyoF Assay for Decorin Biomarker Activity (AID 2284265)
# Details: primary human lung fibroblasts
# Procedure: BSK_MyoF is a cell-based, multiplexed-readout assay that uses lung fibroblasts, […], with measurements taken at 24 hours after chemical dosing in a microplate: 96-well plate.BSK_MyoF_Decorin is an assay component measured in the BSK_MyoF assay. It measures Decorin antibody related to regulation of gene expression using ELISA technology.Data from the assay component BSK_MyoF_Decorin was analyzed at the endpoint, BSK_MyoF_Decorin, in the positive analysis fitting direction relative to DMSO as the negative control and baseline of activity. Using a type of binding reporter, gain or loss-of-signal activity can be used to understand protein changes. To generalize the intended target to other relatable targets, this assay endpoint is annotated to the 'cell adhesion molecules' intended target family, where the subfamily is 'decorin'.
# The levels of cell surface (or secreted, indicated by the prefix "s") biomarker endpoints were measured by ELISA. Overt cytotoxicity to cells in confluent adherent cultures (all systems other than the BT system) was assessed by measuring total protein levels using sulforhodamine B (SRB) staining in parallel cultures at the time of biomarker measurements, indicated as SRB endpoints. For proliferation assays for adherent cell types, individual cell types are cultured at sub-confluence and relative cell numbers quantified by SRB staining at time points optimized for each system (48 h: 3C and CASM3C systems; 72 h: BT and HDF3CGF systems; 96 h: SAg system). SRB was performed by staining cells with 0.1% SRB after fixation with 10% TCA and reading wells at 560 nm.Viability and proliferation of PBMC (T cells) was quantified by Alamar Blue reduction for the SAg and BT systems. For PBMC viability (referred to as PBMC Cytotoxicity within the assay endpoint names), cells were plated (75,000/well in a 96-well plate) and then chemical samples added for 1 h before addition of activators, SEB and TSST-1 (20 ng/mL final concentration each). Cells were incubated for 90 h. Then, Alamar Blue (20 uL/well) (Invitrogen, Cat DAL1100) was added for 6 h, and the plates were read with a fluorescence microplate reader at 546/580 nm (excitation/emission). For PBMC proliferation, cells were plated and activated as above but incubated for only 16 h prior to addition of Alamar Blue. Plates were read after 6 h.
SMILES,outcome,AC50
O=C(Cl)c1cc(C(=O)Cl)cc(C(=O)Cl)c1,inactive,–
CCCCC(CC)COC(=O)c1ccccc1O (configuration not stated),inactive,–
CC(C)(c1cc(Br)c(OCCO)c(Br)c1)c1cc(Br)c(OCCO)c(Br)c1,–,9.76 µM (active)
CCCCNc1ccc(NCCCC)c2c1C(=O)c1ccccc1C2=O,inactive,–
CCOc1nc(F)cc2nc(S(=O)(=O)Nc3c(Cl)cccc3C(=O)OC)nn12,inactive,–
O=Nc1ccc(O)cc1,inactive,–
c1ccc2c(c1)ccc1cc3c(ccc4ccccc43)cc12,inactive,–
CC(C)C(=O)C(C)C,inactive,–
O=c1c2ccccc2oc2ccccc12,inactive,–
CCCCCCCCCCCCCCCC[N+](C)(C)CC,–,5.5 µM (active)
C#CC1(O)CC[C@H]2[C@@H]3CCC4=CCCC[C@@H]4[C@H]3CC[C@@]21C (some centres not stated),–,31.4 µM (active)
COCc1c(C(C)C)nc(C(C)C)c(/C=C/[C@@H](O)C[C@@H](O)CC(=O)O)c1-c1ccc(F)cc1,inactive,–
CCCCC/C=C\C/C=C\CCCCCCCC(=O)OC,inactive,–
C=CCOCC(O)CCl (configuration not stated),inactive,–
CCO[Si](CCCN=C=O)(OCC)OCC,inactive,–
CCCCCCCCc1ccc(Nc2ccc(CCCCCCCC)cc2)cc1,inactive,–
S=C(NC1CCCCC1)NC1CCCCC1,inactive,–
c1ccc(-c2ccccn2)nc1,inactive,–
C=CC=CC=CCCCCC,inactive,–
COc1ccc2nc(N)sc2c1,inactive,–
O=C(Nc1ccccc1SSc1ccccc1NC(=O)c1ccccc1)c1ccccc1,inactive,–
C/C=C\C/C=C/CCCCCCCCOC(C)=O,inactive,–
CC1OC1C1CCC2(C)OC2C1 (configuration not stated),inactive,–
C=CC(=O)OCC(Br)CBr (configuration not stated),inactive,–
c1ccc2c(c1)ccc1ncccc12,inactive,–
C=CCOc1c(Br)cc(Br)cc1Br,inactive,–
N#[N+]c1ccc2c(S(=O)(=O)[O-])cccc2c1O,inactive,–
